Results: PubChem BioAssay
Calls of active or inactive are those of the source. Unless noted, how the calls were made is not given here.

Legend:
[1] = compounds binding Alexa647 anti-His antibody – biochemical, small-molecule microarray, 635 nm fluorescence, artefact control for SMM control protein annotation, primary screen (AID 1128); conditions: higher = more signal;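 further: score merges feature fluorescence with signal-to-noise for each printed compound spot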
[2] = tested on: Human papillomavirus type 1a E7 protein (residues 1-88); experiment: HPV1a E7 small-molecule binders, primary screen, biochemical, small-molecule microarray, residues 1-88, 635 nm (AID 1129); conditions: small-molecule microarray binding, fluorescence 635 nm; higher = more signal
[3] = target: Focal adhesion kinase 1 (Homo sapiens) (UniProt Q05397); experiment: PTK2 protein binding on printed compound slides – biochemical, small-molecule microarray, 635/667 nm fluorescence, BSA, DTT, primary screen (AID 1130); conditions: 635 nm fluorescence, higher = more signal;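 further: composite of spot emission at 667 nm and signal to noise over triplicate slides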
[4] = tested on: Fibrinogen (Alexa647-labelled); experiment: Alexa647-fibrinogen binding to printed small molecules – biochemical, small-molecule microarray, 635/667 nm fluorescence, artefact control for SMM control-protein annotation, profiling panel (AID 1131); conditions: fibrinogen-A647 binding fluorescence, higher = more signal;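 further: z-score merges 667 nm fluorescence with per-spot signal-to-noise over triplicate slides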
[5] = target: Follistatin (Homo sapiens) (UniProt P19883); experiment: FST protein binding to printed compounds – biochemical, small-molecule microarray, 635/667 nm fluorescence, primary screen (AID 1132); conditions: 635 nm fluorescence, higher = more signal
[6] = target: Fibroblast growth factor 2 (Homo sapiens) (UniProt P09038); experiment: basic fibroblast growth factor binding to printed compounds – biochemical, small-molecule microarray, 635/667 nm fluorescence, primary screen (AID 1133); conditions: FGF2, fluorescence 635/667, higher = more signal
[7] = JC-1 mitochondrial potential readout, lung cancer cells – cell-based, A549, JC-1 fluorescence, basal, 24 h, 100 nL, profiling panel (AID 1138); conditions: higher = more signal;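 further: A549 lung adenocarcinoma cells under basal conditions with no added stimulus; test concentration not given here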
[8] = tested on: Lefty1; experiment: Lefty1 protein binding to printed compounds – biochemical, small-molecule microarray, 635/667 nm fluorescence, primary screen (AID 1139); conditions: fluorescence 635/667, higher = more signal
[9] = tested on: wheat germ agglutinin (Triticum aestivum), Alexa647-labelled; experiment: Alexa647-WGA lectin binding to printed small molecules – biochemical, small-molecule microarray, 635/667 nm fluorescence, artefact control for SMM control-protein annotation, profiling panel (AID 1140); conditions: WGA-A647 binding, 635 nm fluorescence, higher = more signal;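 further: score merges 667 nm feature emission with signal to noise over triplicate slides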
[10] = target: Luciferin 4-monooxygenase (Photinus pyralis) (UniProt P08659); experiment: inhibition of purified Photinus pyralis luciferase – biochemical, luminescence, purified enzyme, 2006 set, primary screen (AID 1141); conditions: purified firefly luciferase, SteadyGlo luminescence, 30 min; higher = more signal, called active from +8 up or from −8 down;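 further: cell-free assay with purified firefly luciferase at 100 ng per well in PBS; test concentration not given here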
[11] = tested on: Wnt5a (protein binding on small-molecule microarray); experiment: small molecules binding Wnt5a protein – biophysical, small-molecule microarray, 635/667 nm fluorescence, primary screen (AID 1142); conditions: 635 nm fluorescence, higher = more signal;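 further: fluorescence read at 667 nm with signal to noise per printed feature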
[12] = ATP-based viability of Huh7 replicon cells – cell-based, CellTiter-Glo luminescence, basal, 48 h, cytotoxicity control for HCV replication inhibitor project, primary screen (AID 1143); conditions: higher = more signal, called active from +8 up or from −8 down;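 further: Huh7 hepatoma cells carrying a hepatitis C replication reporter with no stimulus; test concentration not given here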
[13] = Pseudomonas biofilm growth suppression – PAO1 strain, BacTiter-Glo luminescence, LB-PBS, primary screen (AID 1144); conditions: P. aeruginosa PAO1 biofilm, 12 h, higher = more signal
[14] = basal CRE-LacZ reporter activity in PC12 – cell-based, unstimulated, primary screen (AID 1145); conditions: no forskolin, luminescence, 4.5 h, higher = more signal, called active from +8 up or from −8 down
[15] = forskolin-driven CRE-LacZ activity in PC12 – cell-based, CRE-LacZ reporter, forskolin-stimulated, primary screen (AID 1146); conditions: luminescence, 4.5 h, higher = more signal, called active from +8 up or from −8 down;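 further: PC12 cells with 6xCRE LacZ reporter stimulated by forskolin 10 µM; beta-galactosidase reporter signal reflecting CREB driven transcription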
[16] = target: Streptavidin (Streptomyces avidinii) (UniProt P22629); experiment: compounds binding control protein streptavidin – biophysical, small-molecule microarray, 635/667 nm fluorescence, artefact control for SMM compound annotation, primary screen (AID 1147); conditions: higher = more signal;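 further: signal reflects streptavidin binding to arrayed compounds as a control protein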
[17] = probe aInhba binding on compound microarray – biochemical, small-molecule microarray, 635/667 nm fluorescence, primary screen (AID 1148); conditions: higher = more signal;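 further: score merges 667nm spot fluorescence with signal-to-noise for antibody binding to printed compounds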
[18] = target: Torsin-1A (Homo sapiens) (UniProt O14656); experiment: TOR1A wild-type binding on microarray – cell lysate, small-molecule microarray, lysate, 635/667 nm, primary screen (AID 1149); conditions: COS7 hTOR1A-WT lysate, 635 nm fluorescence, higher = more signal
[19] = target: Torsin-1A (Homo sapiens) (UniProt O14656); experiment: torsin A mutant lysate binding on microarrays – cell lysate, small-molecule microarray, COS7 lysate, 635/667 nm fluorescence, primary screen (AID 1150); conditions: COS7 hTOR1A mutant lysate, 635 nm fluorescence, higher = more signal;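 further: score pools 667 nm emission and signal to noise measuring lysate protein binding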
[20] = tested on: Sonic hedgehog protein (Shh); experiment: Sonic hedgehog microarray binding compounds – biochemical, small-molecule microarray, 635/667 nm fluorescence, primary screen (AID 1151); conditions: 635 nm fluorescence, higher = more signal;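 further: Shh protein binding to compounds spotted on small-molecule microarray slides; score combines spot fluorescence intensity with signal-to-noise across triplicate slides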

Sequence of Focal adhesion kinase 1 (Homo sapiens) (Q05397 whole entry, looked up): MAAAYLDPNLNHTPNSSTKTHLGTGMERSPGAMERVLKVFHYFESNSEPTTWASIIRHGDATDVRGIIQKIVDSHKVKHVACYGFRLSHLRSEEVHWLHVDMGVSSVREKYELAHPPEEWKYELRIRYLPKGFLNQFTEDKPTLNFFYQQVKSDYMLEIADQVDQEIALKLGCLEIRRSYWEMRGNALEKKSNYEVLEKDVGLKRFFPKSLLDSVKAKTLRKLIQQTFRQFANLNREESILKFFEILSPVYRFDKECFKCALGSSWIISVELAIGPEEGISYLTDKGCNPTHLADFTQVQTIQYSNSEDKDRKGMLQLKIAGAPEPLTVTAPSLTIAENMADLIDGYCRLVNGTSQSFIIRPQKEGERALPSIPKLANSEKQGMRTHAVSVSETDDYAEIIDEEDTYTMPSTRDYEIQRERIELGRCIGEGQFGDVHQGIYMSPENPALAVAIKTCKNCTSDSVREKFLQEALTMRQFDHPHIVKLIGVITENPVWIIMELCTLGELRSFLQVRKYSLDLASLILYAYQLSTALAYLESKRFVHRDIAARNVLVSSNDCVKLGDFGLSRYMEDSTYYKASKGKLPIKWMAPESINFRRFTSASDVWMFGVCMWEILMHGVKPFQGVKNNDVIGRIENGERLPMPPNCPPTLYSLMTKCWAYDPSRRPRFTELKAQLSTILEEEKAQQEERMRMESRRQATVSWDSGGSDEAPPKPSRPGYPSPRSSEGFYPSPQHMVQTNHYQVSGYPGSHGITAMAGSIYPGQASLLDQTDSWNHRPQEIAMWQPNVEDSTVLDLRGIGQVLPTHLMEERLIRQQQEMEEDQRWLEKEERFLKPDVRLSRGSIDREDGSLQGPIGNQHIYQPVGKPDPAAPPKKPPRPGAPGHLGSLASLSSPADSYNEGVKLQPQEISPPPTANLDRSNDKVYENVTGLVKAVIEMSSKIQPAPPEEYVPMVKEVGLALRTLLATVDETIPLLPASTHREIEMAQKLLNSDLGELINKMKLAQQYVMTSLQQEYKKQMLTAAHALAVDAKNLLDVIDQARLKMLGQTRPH
Sequence of Follistatin (Homo sapiens) (P19883 whole entry, looked up): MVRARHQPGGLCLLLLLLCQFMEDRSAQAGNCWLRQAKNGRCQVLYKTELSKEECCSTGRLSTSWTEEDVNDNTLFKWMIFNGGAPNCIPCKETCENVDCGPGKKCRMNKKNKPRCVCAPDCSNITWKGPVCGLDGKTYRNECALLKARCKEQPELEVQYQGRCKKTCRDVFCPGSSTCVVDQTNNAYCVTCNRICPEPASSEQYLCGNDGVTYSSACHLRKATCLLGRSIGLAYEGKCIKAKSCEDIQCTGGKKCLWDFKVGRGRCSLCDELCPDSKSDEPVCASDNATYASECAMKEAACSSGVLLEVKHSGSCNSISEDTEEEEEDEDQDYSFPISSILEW
Sequence of Streptavidin (Streptomyces avidinii) (P22629 whole entry, looked up): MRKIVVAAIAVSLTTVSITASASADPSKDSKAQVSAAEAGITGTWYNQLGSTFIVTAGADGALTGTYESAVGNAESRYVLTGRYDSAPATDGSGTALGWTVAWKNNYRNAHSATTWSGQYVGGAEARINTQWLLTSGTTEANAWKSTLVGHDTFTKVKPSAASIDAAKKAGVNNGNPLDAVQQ
Sequence of Luciferin 4-monooxygenase (Photinus pyralis) (P08659 whole entry, looked up): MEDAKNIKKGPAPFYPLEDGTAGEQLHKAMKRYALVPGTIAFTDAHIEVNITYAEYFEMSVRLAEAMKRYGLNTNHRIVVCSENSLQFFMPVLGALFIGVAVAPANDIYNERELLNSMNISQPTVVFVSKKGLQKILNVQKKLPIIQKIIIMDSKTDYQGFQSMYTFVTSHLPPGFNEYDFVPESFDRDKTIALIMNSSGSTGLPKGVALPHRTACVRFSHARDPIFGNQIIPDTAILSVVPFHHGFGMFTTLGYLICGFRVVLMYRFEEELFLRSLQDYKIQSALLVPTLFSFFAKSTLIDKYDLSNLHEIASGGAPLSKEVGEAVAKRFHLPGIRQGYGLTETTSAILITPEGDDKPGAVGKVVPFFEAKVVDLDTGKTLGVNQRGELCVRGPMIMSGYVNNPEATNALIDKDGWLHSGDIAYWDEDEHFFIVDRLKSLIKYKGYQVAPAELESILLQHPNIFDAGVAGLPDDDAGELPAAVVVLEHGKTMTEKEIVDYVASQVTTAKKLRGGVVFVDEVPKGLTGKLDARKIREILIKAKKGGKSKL
Sequence of Torsin-1A (Homo sapiens) (O14656 whole entry, looked up): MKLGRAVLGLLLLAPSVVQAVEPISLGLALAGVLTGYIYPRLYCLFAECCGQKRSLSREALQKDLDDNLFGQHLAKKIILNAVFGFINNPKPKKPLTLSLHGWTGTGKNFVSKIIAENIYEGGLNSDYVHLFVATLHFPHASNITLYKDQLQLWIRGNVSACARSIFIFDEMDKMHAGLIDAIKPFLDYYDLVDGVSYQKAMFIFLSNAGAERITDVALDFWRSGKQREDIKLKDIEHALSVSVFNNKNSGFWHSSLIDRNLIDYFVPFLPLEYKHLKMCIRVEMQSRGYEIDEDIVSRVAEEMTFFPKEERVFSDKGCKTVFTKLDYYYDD
Sequence of Fibroblast growth factor 2 (Homo sapiens) (P09038 whole entry, looked up): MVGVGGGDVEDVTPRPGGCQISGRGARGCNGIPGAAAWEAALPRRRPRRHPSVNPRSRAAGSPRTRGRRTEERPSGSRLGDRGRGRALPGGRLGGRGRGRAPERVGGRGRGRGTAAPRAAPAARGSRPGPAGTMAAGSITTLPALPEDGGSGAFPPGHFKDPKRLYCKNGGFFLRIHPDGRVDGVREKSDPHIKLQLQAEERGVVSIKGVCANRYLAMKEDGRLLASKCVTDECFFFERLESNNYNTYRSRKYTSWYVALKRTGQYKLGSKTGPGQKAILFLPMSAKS

| Compound | composite z-score [1] | composite z-score [2] | composite z-score [3] | composite z-score [4] | composite z-score [5] | composite z-score [6] | z-score [7] | composite z-score [8] | composite z-score [9] | z-score [10] | composite z-score [11] | z-score [12] | z-score [13] | z-score [14] | z-score [15] | composite z-score [16] | composite z-score [17] | composite z-score [18] | composite z-score [19] | composite z-score [20] |
| --- | --- | --- | --- | --- | --- | --- | --- | --- | --- | --- | --- | --- | --- | --- | --- | --- | --- | --- | --- | --- |
| O=C(C=Cc1ccc2c(c1)OCO2)c1ccc(F)cc1 | 0.877 | -0.575 | -0.174 | 0.0796 | 0.853 | 1.31 | -0.0292 | 1.21 | -0.177 | -6.89 (inactive) | 0.239 | -1.25 (inactive) | 0.583 (inactive) | 1.28 (inactive) | 0.362 (inactive) | 1.32 | 0.259 | 0.245 | -0.397 | 2.05 |
| CC(C)=CCCC(C)=CCON=C1C[C@@H](O)[C@@H](O)[C@@H]2[C@@H]3C(=O)N(c4cccc(Oc5ccccc5)c4)C(=O)[C@@H]3CC[C@@H]12 | 0.0079 | 0.929 | 1.58 | 0.589 | 0.612 | 0.207 | -0.82 | 0.514 | 0.0969 | 0.775 (inactive) | -0.102 | -4.07 (inactive) | -0.375 (inactive) | 2.51 (inactive) | 0.557 (inactive) | 0.217 | -0.128 | -0.38 | 0.0864 | 0.402 |
| C[C@H](ON=C1[C@H]2CCn3c(=O)n(-c4ccccc4)c(=O)n3[C@H]2[C@H](O)[C@@H]2O[C@H]12)c1cn([C@H](CO)Cc2ccccc2)nn1 | -0.692 | 0.588 | 0.273 | 0.985 | 0.3 | 0.646 | -0.717 | 0.572 | 0.742 | -0.0281 (inactive) | 0.087 | 1.92 (inactive) | 0.285 (inactive) | -0.324 (inactive) | 0.578 (inactive) | 1.19 | -0.154 | 0.421 | 0.295 | 0.248 |
| CC(=O)OC[C@H]1O[C@H](CC=NO[C@H](C)c2cn([C@H](CO)Cc3ccccc3)nn2)C=C[C@@H]1OC(C)=O | 0.499 | 0.777 | -0.0453 | 0.0573 | 0.69 | 0.494 | -0.866 | 0.732 | 0.439 | 0.809 (inactive) | 0.315 | 0.089 (inactive) | -0.738 (inactive) | 0.839 (inactive) | 0.731 (inactive) | 1.35 | -0.218 | 0.56 | 0.579 | 0.805 |
| CC(C)CON=C1C[C@@H](O)[C@@H](O)[C@@H]2[C@@H]3C(=O)N(C4CCCCC4)C(=O)[C@@H]3CC[C@@H]12 | 0.889 | -0.586 | 0.955 | 0.476 | 0.0116 | -0.309 | -0.572 | 0.225 | 0.556 | 0.0051 (inactive) | -0.146 | -0.82 (inactive) | -0.342 (inactive) | 0.156 (inactive) | 0.147 (inactive) | 0.115 | -0.128 | -0.792 | -0.0797 | -0.318 |
